Reference: the supplement of paper PMC8371130
Counter-ions that a name gives are not always drawn.

System: HL-1
Assay: relative cell viability (CellTiter-Glo) vs DMSO control (% of DMSO control); higher = more viable cells
Procedure, shortened: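 HL-1 mouse atrial cardiomyocytes were seeded into 384-well plates at 1000 cells per well along with compounds at 40, 200, 1000 or 5000 nM in 0.01% DMSO. After one day, the cells were moved to a hypoxic workstation (1% O2) for 48 h and then reoxygenated for 24 h in a normal incubator, while others remained in normoxia for the same period. Cell viability was measured by CellTiter-Glo luminescence and normalised to vehicle-treated control cells.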

[1] = oxygen condition: hypoxia 48 h (1% O2) + reoxygenation 24 h, 40 nM
[2] = oxygen condition: hypoxia 48 h (1% O2) + reoxygenation 24 h, 200 nM
[3] = oxygen condition: hypoxia 48 h (1% O2) + reoxygenation 24 h, 1000 nM
[4] = oxygen condition: hypoxia 48 h (1% O2) + reoxygenation 24 h, 5000 nM
[5] = oxygen condition: normoxia 72 h, 40 nM
[6] = oxygen condition: normoxia 72 h, 200 nM
[7] = oxygen condition: normoxia 72 h, 1000 nM
[8] = oxygen condition: normoxia 72 h, 5000 nM

Row | SMILES | relative cell viability [1] | relative cell viability [2] | relative cell viability [3] | relative cell viability [4] | relative cell viability [5] | relative cell viability [6] | relative cell viability [7] | relative cell viability [8]
1 | CCCCc1oc2ccc(NS(C)(=O)=O)cc2c1C(=O)c1ccc(OCCCN(CCCC)CCCC)cc1 [Dronedarone HCl] | 99.9 | 99.6 | 102 | 105 | 99.8 | 110 | 102 | 95
2 | CN(C)CCOC(C)(c1ccccc1)c1ccccn1 (centres undefined) [Doxylamine Succinate] | 111 | 104 | 105 | 109 | 107 | 112 | 117 | 123
3 | CC(C)NCC(O)c1ccc(NS(C)(=O)=O)cc1 (centres undefined) [Sotalol] | 100 | 98.9 | 93 | 99.8 | 96.9 | 94.1 | 98.4 | 104
4 | C[C@@H](O[C@H]1OCCN(Cc2nn(P(=O)(O)O)c(=O)[nH]2)[C@H]1c1ccc(F)cc1)c1cc(C(F)(F)F)cc(C(F)(F)F)c1 [Fosaprepitant dimeglumine] | 104 | 105 | 119 | 108 | 113 | 129 | 130 | 105
5 | CN(CCOc1ccc(CC2SC(=O)NC2=O)cc1)c1ccccn1 (centres undefined) [Rosiglitazone] | 104 | 104 | 98.3 | 104 | 99.2 | 105 | 98.4 | 104
6 | CNC(=O)c1cc(Oc2ccc(NC(=O)Nc3ccc(Cl)c(C(F)(F)F)c3)c(F)c2)ccn1 [Regorafenib] | 107 | 113 | 109 | 114 | 110 | 110 | 114 | 134
7 | CC(COc1ccccc1)N(CCCl)Cc1ccccc1 (centres undefined) [Phenoxybenzamine HCl] | 101 | 97.6 | 93.1 | 95.4 | 101 | 101 | 91.5 | 107
8 | NS(=O)(=O)c1cc2c(cc1C(F)(F)F)NC(Cc1ccccc1)NS2(=O)=O (centres undefined) [Bendroflumethiazide] | 93.6 | 98.4 | 101 | 106 | 104 | 100 | 105 | 110
9 | O=C(c1cc(Cc2n[nH]c(=O)c3ccccc23)ccc1F)N1CCN(C(=O)C2CC2)CC1 [Olaparib] | 86.7 | 84.4 | 76.2 | 61.1 | 79 | 86.6 | 70.1 | 60
10 | C#C[C@]1(OC(C)=O)CC[C@H]2[C@@H]3CCC4=C[C@@H](OC(C)=O)CC[C@@H]4[C@H]3CC[C@@]21C [Ethynodiol diacetate] | 97.7 | 103 | 113 | 111 | 104 | 110 | 104 | 116
11 | COC(=O)C1=C(C#N)NC(C)=C(C(=O)OC(C)C)C1c1cccc([N+](=O)[O-])c1 (centres undefined) [Nilvadipine] | 107 | 105 | 96.3 | 98.7 | 98.3 | 98.1 | 102 | 108
12 | O=c1[nH]cc(F)c(=O)[nH]1 [Adrucil] | 110 | 94.1 | 52.9 | 18.6 | 96.6 | 81.2 | 42.9 | 15.4
13 | NCCC(O)(P(=O)(O)O)P(=O)(O)O [Pamidronate Disodium] | 98.6 | 106 | 107 | 76.5 | 107 | 99.9 | 108 | 105
14 | OCCOCCN1CCN(C(c2ccccc2)c2ccc(Cl)cc2)CC1 (centres undefined) [Hydroxyzine 2HCl] | 104 | 107 | 109 | 114 | 102 | 107 | 105 | 109
15 | CC[C@@H]1C(=O)OC[C@@H]1Cc1cncn1C [Pilocarpine HCl] | 104 | 111 | 105 | 110 | 115 | 104 | 106 | 119
16 | Cc1ccc(C(=O)Nc2ccc(CN3CCN(C)CC3)c(C(F)(F)F)c2)cc1C#Cc1cnc2cccnn12 [Ponatinib] | 105 | 108 | 113 | 107 | 103 | 103 | 105 | 106
17 | CC(C)c1c(C(=O)Nc2ccccc2)c(-c2ccccc2)c(-c2ccc(F)cc2)n1CC[C@@H](O)C[C@@H](O)CC(=O)O [Atorvastatin calcium] | 107 | 95.8 | 102 | 41.7 | 96.4 | 98.8 | 81.6 | 19.9
18 | Nc1ccn([C@@H]2O[C@H](CO)[C@@H](O)[C@H]2O)c(=O)n1 [Cytidine] | 101 | 101 | 105 | 106 | 106 | 107 | 101 | 106
19 | Cc1ccccc1N1C(=O)c2cc(S(N)(=O)=O)c(Cl)cc2NC1C (centres undefined) [Metolazone] | 104 | 107 | 107 | 111 | 109 | 110 | 112 | 116
20 | Nc1cccc2c1C(=O)N(C1CCC(=O)NC1=O)C2=O (centres undefined) [Pomalidomide] | 100 | 97.5 | 103 | 112 | 96.9 | 104 | 103 | 113
21 | CC1CNc2c(cccc2S(=O)(=O)N[C@@H](CCCNC(=N)N)C(=O)N2CC[C@@H](C)C[C@@H]2C(=O)O)C1 (some centres undefined) [Argatroban] | 97.7 | 97.5 | 94.6 | 106 | 97.3 | 95.6 | 97.6 | 106
22 | NCC(=O)CCC(=O)O [5-Aminolevulinic acid hydrochloride] | 101 | 104 | 105 | 110 | 99.8 | 102 | 100 | 113

Row | SMILES | relative cell viability [1] | relative cell viability [2] | relative cell viability [3] | relative cell viability [4] | relative cell viability [5] | relative cell viability [6] | relative cell viability [7] | relative cell viability [8]
23 | CNC[C@H](O)c1cccc(O)c1 [Phenylephrine HCl] | 110 | 108 | 102 | 109 | 110 | 108 | 117 | 118
24 | Oc1ccc(OC2CCCCO2)cc1 (centres undefined) [Deoxyarbutin] | 103 | 104 | 107 | 113 | 103 | 102 | 113 | 109
25 | CCOC(=O)C1=C(C)NC(C)=C(C(=O)OC)C1c1cccc([N+](=O)[O-])c1 (centres undefined) [Nitrendipine] | 95.9 | 106 | 98.1 | 107 | 107 | 103 | 104 | 111
26 | CCCc1nc2c(C)cc(-c3nc4ccccc4n3C)cc2n1Cc1ccc(-c2ccccc2C(=O)O)cc1 [Telmisartan] | 107 | 102 | 105 | 101 | 105 | 104 | 107 | 109
27 | Clc1ccc2c(c1)CCc1cccnc1C2=C1CCNCC1 [Desloratadine] | 92.5 | 109 | 102 | 97 | 105 | 97.5 | 104 | 103
28 | COc1cc2c(cc1OC)CC(=O)N(CCCN(C)C[C@H]1Cc3cc(OC)c(OC)cc31)CC2 [Ivabradine HCl] | 108 | 106 | 107 | 106 | 105 | 106 | 102 | 106
29 | Nc1nc(Cl)nc2c1ncn2[C@H]1C[C@H](O)[C@@H](CO)O1 [Cladribine] | 76.2 | 30.7 | 6.18 | 4.06 | 55.5 | 21.9 | 5.2 | 4.23
30 | CS(=O)(=O)Nc1ccc([N+](=O)[O-])cc1Oc1ccccc1 [Nimesulide] | 105 | 105 | 109 | 103 | 108 | 105 | 102 | 104
31 | CCCCOc1cc(C(=O)NCCN(CC)CC)c2ccccc2n1 [Dibucaine HCL] | 103 | 107 | 108 | 118 | 109 | 110 | 109 | 118
32 | OCCN1C[C@H](O)[C@@H](O)[C@H](O)[C@H]1CO [Miglitol] | 104 | 104 | 119 | 108 | 101 | 102 | 106 | 117
33 | CC(Oc1c(Cl)cccc1Cl)C1=NCCN1 (centres undefined) [Lofexidine  HCl] | 99.4 | 101 | 99.6 | 118 | 98.3 | 103 | 89.6 | 108
34 | CNC(=O)c1ccccc1Sc1ccc2c(/C=C/c3ccccn3)n[nH]c2c1 [Axitinib] | 110 | 114 | 117 | 116 | 105 | 108 | 112 | 111
35 | CCC(=O)O[C@]1(C(=O)CCl)[C@@H](C)C[C@H]2[C@@H]3CCC4=CC(=O)C=C[C@]4(C)[C@@]3(F)[C@@H](O)C[C@@]21C [Clobetasol propionate] | 98.2 | 94.4 | 94.5 | 97.3 | 92.3 | 90.1 | 88.3 | 94.5
36 | Cc1onc(-c2ccccc2)c1C(=O)N[C@@H]1C(=O)N2[C@@H]1SC(C)(C)[C@@H]2C(=O)O [Oxacillin sodium monohydrate] | 104 | 107 | 96.5 | 110 | 103 | 101 | 110 | 109
37 | Nc1ncnc2c1ncn2[C@@H]1O[C@H](CO)[C@@H](O)[C@H]1O [Adenosine] | 104 | 107 | 113 | 108 | 104 | 108 | 111 | 110
38 | Cc1ccc(NC(=O)c2ccc(CN3CCN(C)CC3)cc2)cc1Nc1nccc(-c2cccnc2)n1 [Imatinib Mesylate] | 121 | 117 | 136 | 111 | 122 | 146 | 156 | 117
39 | NC(N)=Nc1nc(CSCC/C(N)=N/S(N)(=O)=O)cs1 [Famotidine] | 103 | 101 | 114 | 120 | 107 | 101 | 97.9 | 108
40 | NS(=O)(=O)c1cc(Cl)c(Cl)c(S(N)(=O)=O)c1 [Dichlorphenamide] | 109 | 106 | 103 | 115 | 105 | 102 | 103 | 109
41 | Nc1nc2ccc(OC(F)(F)F)cc2s1 [Riluzole] | 102 | 105 | 108 | 111 | 103 | 104 | 107 | 107
42 | Cc1c(-c2ccc(O)cc2)n(Cc2ccc(OCCN3CCCCCC3)cc2)c2ccc(O)cc12 [Bazedoxifene HCl] | 107 | 99.8 | 101 | 84.1 | 98.6 | 97.9 | 105 | 45.6
43 | O=C(Nc1ccccc1)OCC(CN1CCCCC1)OC(=O)Nc1ccccc1 (centres undefined) [Diperodon HCl] | 103 | 101 | 104 | 98.6 | 87.5 | 107 | 103 | 109
